Measured values published in PubChem BioAssay (NCATS).
Results filed as inconclusive are left out. Unmarked numbers belong to inactive results.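 The calls were made as follows, unless noted: active = compounds whose dose-response curve shows a full or clear partial loss of cell viability, called from curve shape rather than a numeric limit; inconclusive = weak partial curves or an effect only at the top dose; inactive = no dose-dependent loss of viability.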

Experiment: Cell Viability - BJ (AID 421; calls by dose curve;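 also: cells exposed to compound for 40 hours at 37 °C before readout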)
Details: BJ fibroblast viability, qHTS
Summary of the method: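 Normal human BJ foreskin fibroblasts, 1500/well in complete medium, treated 40 hr at 37 °C. Cellular ATP by CellTiter-Glo luminescence; normalized to DMSO and 100 uM tamoxifen, AC50 from Hill fit.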
Potency is read from the fitted curve at half-maximal effect.

SMILES | Potency
CCCCOC(=O)c1ccc(N)cc1 | > 92 µM
Nc1ccc(S(=O)(=O)c2ccc(N)cc2)cc1 | > 92 µM
CC(=O)NS(=O)(=O)c1ccc(N)cc1 | > 92 µM
Cc1cc(C)nc(NS(=O)(=O)c2ccc(N)cc2)n1 | > 92 µM

Experiment: Cell Viability - Jurkat (AID 426;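 active = dose-dependent loss of cell ATP signal giving a full or clear fitted curve, ranked by lower potency value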)
Details: qHTS
Summary of the method: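 Luminescent ATP read-out (CellTiter-Glo, 20 min at room temperature) after 40 hr compound exposure at 37 °C of Jurkat E6-1 cells, 5000/well. Decreased ATP taken as cytotoxicity; AC50 from standard Hill equation.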

SMILES | Potency
CCCCOC(=O)c1ccc(N)cc1 | > 92 µM
Nc1ccc(S(=O)(=O)c2ccc(N)cc2)cc1 | > 92 µM
CC(=O)NS(=O)(=O)c1ccc(N)cc1 | > 92 µM
Cc1cc(C)nc(NS(=O)(=O)c2ccc(N)cc2)n1 | > 92 µM

Experiment: Cell Viability - Hek293 (AID 427);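 also: cells exposed to compound for 40 hours at 37 °C before reading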
Details: qHTS
Summary of the method: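 HEK293 cells in complete medium were exposed to compound for 40 hr at 37 °C, then cellular ATP was read by CellTiter-Glo luminescence. Data were normalized to DMSO (basal) and 100 uM tamoxifen (100% inhibition), and AC50 came from Hill fits.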

SMILES | Potency
CCCCOC(=O)c1ccc(N)cc1 | > 92 µM
Nc1ccc(S(=O)(=O)c2ccc(N)cc2)cc1 | > 92 µM
CC(=O)NS(=O)(=O)c1ccc(N)cc1 | > 92 µM
Cc1cc(C)nc(NS(=O)(=O)c2ccc(N)cc2)n1 | > 92 µM
